Several values for one entry are separate records, joined by “and”; a condition that tells them apart may be missing. Equal values may be shown once. About 83,000 compounds went through this panel and 20% of them were active in at least one assay; those are over-represented in the sample as a whole.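 Treatment: one concentration, 48 hours, 96-well format. Scoring: percent growth, with anything below 10 considered active.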 Values without a mark were called inactive. Activity calls are given as the source filed them.
Each compound was assayed on HL-60(TB) leukemia (assay: NCI-60 one-dose screen, 48 h (100 = growth as untreated, 0 = no growth, -100 = all killed)). Conditions: 10 µM unless noted.
With `CN(C)CCNC(=O)c1cccc(-c2cnc3ccc(-c4ccc5c(c4)OCO5)nn23)c1` the growth was 64.1%.
For `Cc1sc2nc(N3CCCCC3)[nH]c(=O)c2c1C`, the growth was 102%.
`O=c1c2ccccc2oc2ccc(OCCCCCN3CCCCCC3)cc12` was tested, and the growth was 38%.
`Cn1ncc2c(Nc3ccc(O)cc3)nc(Cl)nc21` showed a growth of 95.1%.
Work on `[2H]c1nc(Nc2ncc(F)c(-c3cc(F)c4nc(C)n(C(C)C)c4c3)n2)c([2H])c([2H])c1CN1CCN(C([2H])([2H])C([2H])([2H])[2H])CC1` yielded a growth of 34.6%.
For `COc1ccccc1NC(=O)OCC#CCOC(=O)Nc1ccccc1OC`, the growth was 85.4% and 64.8%.
In the case of `C=C(C)[C@@H]1CC[C@]2(C(N)=O)CC[C@]3(C)[C@H](CC[C@@H]4[C@@]5(C)CCCNC(C)(C)[C@@H]5CC[C@]43C)[C@@H]12`, the growth is reported as 61.1%.
With `NC(=O)CSSCC(N)=O` the growth was 9.36% (active).
With `Oc1ccc(Cl)cc1-c1cc(-c2ccccc2Cl)[nH]n1` the growth was 46.6%.
With `Cc1c2c(nn1C(=O)c1nn(-c3ccc(Cl)cc3)cc1O)-c1ccccc1CC2` the growth was -43.4% (active).
In the case of `CCCCCCc1cc2cc(-c3csc(/C=C/c4ccccc4)n3)c(=O)oc2cc1O`, the growth is reported as -46.8% (active).
`CN1C(=O)/C(=C/c2nc(-c3cccc(F)c3)n3ccccc23)c2ccccc21` was tested, and the growth was 92.6%.
For `O=C(CCc1ccc(O)cc1)N/N=C/c1cc(Br)ccc1O`, the growth was -6.29% (active).
With `N#Cc1cnn2c(-c3ccc(Cl)cc3)nc(NC3CC3)nc12` the growth was 98.2%.
`Fc1cnccc1C1CC(c2ccc(N3CCNCC3)cc2)=NN1` (centres undefined) gave a growth of 77.3%.
Work on `O=c1cc(-c2ccccc2)oc2c(O)c(O)ccc12` yielded a growth of 59.4%.
For `COc1cnc2c(c1)C(=O)c1c-2n(CCCNC(C)C)c(=O)c2cc(Cl)ccc12`, the growth was -69.1% (active).
`O=C(O)c1cccc(Br)c1` was tested, and the growth was 104% and 98.8%.
Compound `Clc1cc2c(c(CSc3nc4ccccc4n4cccc34)c1)OCOC2` has a growth of 84.9%.
`CC/C=C\C[C@H](O)C/C=C1/C(=O)C(Cl)=C[C@@H]1C/C=C\CCCC(=O)O` was tested, and the growth was 19.4%.
`O=C(c1ccccc1)C(CN1CCCCC1)c1ccccc1` (centres undefined) was tested, and the growth was -43.7% (active).
Compound `O=C1c2cc(I)ccc2Oc2cc([N+](=O)[O-])ccc2N1c1ccc(Cl)cc1F` has a growth of 55.9%.
`O=C(Nc1ccc(Br)cc1)c1cc(Br)ccc1O` was tested, and the growth was -18.4% (active) and -60% (active).
With `Nc1nc(Nc2cc(Cl)cc(Cl)c2)nn1S(=O)(=O)c1ccc2ccccc2c1` the growth was 88.6%.
In the case of `COc1ccc(/C=C(\C#N)c2cc(OC)c(OC)c(OC)c2)cc1`, the growth is reported as -31.4% (active).
Work on `CCN(CC)CCCC(C)Nc1nc(-c2ccc(OC)cc2)nc2cc(Cl)ccc12` (centres undefined) yielded a growth of 51.8%.
In the case of `O=C(Nc1ccccc1)Nc1cccc(Oc2nnc(Cl)c3ccccc23)c1`, the growth is reported as 12.1%.
With `COC(=O)/C=C/c1cc(O)c2c(c1)C(C(=O)OC)C(c1ccc(O)c(O)c1)O2` (centres undefined) the growth was -10.5% (active) and -0.307% (active).
Compound `CC(=O)c1ccc(NC(=O)Nc2ccc(S(=O)(=O)Nc3ccc(Cl)nn3)cc2)cc1` has a growth of 109%.
With `COC1C(OC(N)=O)C(O)C(Oc2ccc3c(O)c(NC(=O)c4ccc(O)c(CC=C(C)C)c4)c(=O)oc3c2C)OC1(C)C` (centres undefined) the growth was 74% and 106%.
With `Cc1cc(Br)nnc1Br` the growth was 84.3%.
`Nc1nc(SCC#CCCl)c2[nH]cnc2n1` was tested, and the growth was 11%.
`O[C@H]1CO[C@H]2[C@@H]1OC[C@@H]2Oc1ccc(Nc2nc(Nc3ccc(F)c(Cl)c3)ncc2F)cc1Cl` gave a growth of 104%.
`CC(CCc1ccc(Cl)c(Cl)c1)NCc1ccc(C(C)(C)C)cc1` (centres undefined) was tested, and the growth was 46.2%.
For `C=C(C)[C@@H]1CC[C@@]2(C(=O)O)CC[C@]3(C)C(CCC4[C@@]5(C)CCC(OS(=O)(=O)c6ccccc6)C(C)(C)C5CC[C@]43C)C12` (some centres undefined), the growth was 21.4%.
For `CCN(CC)CCOc1ccc(/C=N/Nc2nc3c([nH]2)c(=O)n(C)c(=O)n3C)cc1`, the growth was 97.3% and 115%.
With `COc1cc(-c2c3c(nc4c2c(C)nn4-c2ccccc2)-c2ccccc2C(=O)C3=O)cc(OC)c1OC` the growth was 68.8%.
For `CC1(C)CC[C@]2(c3nnc(-c4ccncc4)o3)CC[C@H]3C(=CC[C@H]4[C@@]3(C)CC[C@H]3C(C)(C)C(=O)CC[C@]43C)[C@@H]2C1`, the growth was 3% (active).
For `COc1cc(OC)cc(C2=C3CC[C@@H]4[C@H](CC[C@]5(C)C(=O)CC[C@@H]45)C3=CC3C(O)c4cccnc4N4C(=O)COC234)c1` (some centres undefined), the growth was 98%.

Reference: PubChem BioAssay (NCI)
